Measurements: PubChem BioAssay AID504834 (National Center for Advancing Translational Sciences (NCATS), 2011)
“And” between values parts separate entries of the source, which are not always exact repeats. Equal entries are not always repeated. About 22,000 (6.9%) of roughly 320,000 compounds were called active. A call without a number means that no potency is given here. Another 27% or so got no clear call; they are omitted. The sample holds actives, similar compounds and a random draw of the others, so the mix is not that of the screen. Calls follow the shape of the dose curve; as a rule, active = well fitted inhibition curve with a large enough effect; inconclusive = small, poorly fitted or top-dose-only effect, or another doubt; inactive = no such curve, though single readings can be large or run the other way. A structure can be active in one record and inactive in another.

Assay: Primary qHTS for delayed death inhibitors of the malarial parasite plastid, 96 hour incubation
Conditions: P. falciparum luciferase reporter growth; series mostly up to 28.7 µM
How it was run: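 Erythrocytes infected with luciferase-expressing P. falciparum were dispensed at 2% hematocrit and 0.05% parasitemia (final), then incubated with compounds 96 hours at 37 C in 5% CO2. Luminescence after detection reagent addition reported growth.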
Potency is read from the fitted curve at half-maximal effect.

| SMILES | Potency |
| --- | --- |
| O=C(Cn1nc(C(=O)O)c2ccccc2c1=O)Nc1ccc(F)cc1 | inactive |
| CC1=C(C(=O)OC(C)(C)C)C(c2ccc(Br)cc2)NC(=O)N1CCCC(=O)O (centres undefined) | inactive |
| COc1ccccc1N=C1SC(C)CN1C(=O)C1CCC1 (centres undefined) | 10.4 µM (active) |
| CCOC(=O)c1c(C)[nH]c(C(=O)NCCN2CCOCC2)c1C | inactive |
| O=C(c1cccc(C(=O)N2CCN(c3ccc(F)cc3)CC2)c1)N1CCN(c2ccc(F)cc2)CC1 | 9.28 µM (active) |
| CN(C)S(=O)(=O)c1ccc(N2CCCC2)c(C(=O)Nc2cccc(F)c2)c1 | inactive |
| CC(=O)c1sc(N)nc1C | inactive |
| O=c1ccc2cc(S(=O)(=O)NCCCc3ccccc3)ccc2[nH]1 | inactive |
| COc1cccc(CNC(=O)COC(=O)CN2C(=O)NC3(CCCCC3C)C2=O)c1 (centres undefined) | inactive |
| C/C(CCC(=O)OC[C@H]1O[C@H](C#Cc2ccccc2)C=C[C@@H]1Oc1ccc(C)cc1)=N\OC[C@@H](O)[C@H]1O[C@@H]2OC(C)(C)O[C@@H]2[C@H]1O | 13.1 µM (active) |
| CCc1nc2nc(C)c(NS(=O)(=O)c3ccc4c(c3)CCCC4)c(=O)n2[nH]1 | inactive |
| CCOc1ccc(C(CC(=O)O)NC(=O)COc2ccccc2)cc1 (centres undefined) | 10.4 µM (active) |
| CC1=NN(c2cccc(Cl)c2)C(=O)C12CC(C)=C(C)CS2 (centres undefined) | 3.7 µM (active) |
| CCCS(=O)(=O)N1CCN=C1SCc1cccc(F)c1 | inactive |
| Cc1ccc(-c2nc3c(cnn3-c3ccccc3)c(=O)o2)cc1 | inactive |
| COc1ccc(N=Nc2ccc(O)c(P(=O)(c3ccccc3)c3ccccc3)c2)cc1 | inactive |
| COc1ccc(N2C(=O)NC(NS(=O)(=O)c3ccc(Cl)cc3)(C(F)(F)F)C2=O)cc1 (centres undefined) | inactive |
| COc1ccc(-c2nc(CS(=O)CC(=O)NCc3ccccn3)c(C)o2)cc1 (centres undefined) | 11.7 µM (active) |
| c1ccc(-c2ccc(OCCN3CCOCC3)cc2)cc1 | inactive |
| COc1c(O)cc2oc(-c3ccc(O)c(O)c3)cc(=O)c2c1O | inactive |
| Cc1ccc(C(=O)COC(=O)CCN2C(=O)C3C4CCC(C4)C3C2=O)cc1C (centres undefined) | inactive |
| O=C(Nc1ccccc1)N1CCN(C2c3ccccc3-c3ccccc32)CC1 | 2.62 µM (active) |
| COc1ccc(C(=O)CCc2ccccc2O)c(OC)c1 | inactive |
| C/C(=N\Nc1nc(Nc2ccccc2)nc(N2CCOCC2)n1)c1cccs1 | inactive |
| CCN(CC)C(=O)N1CCN(C(=O)c2ccc(C)cn2)CC1 | 11.7 µM (active) |
| Cc1cc(=O)[nH]c(N/N=C/c2c(C)nn(-c3ccccc3Cl)c2Cl)n1 | 2.94 µM (active) |

| SMILES | Potency |
| --- | --- |
| CCC(=O)Nc1cccc(NC(=O)c2cccnc2)c1 | 13.1 µM (active) |
| O=C(Cn1cnc2ccccc2c1=O)Nc1cccc(S(=O)(=O)N2CCCCC2)c1 | inactive |
| COc1ccc(CNC(=O)COC(=O)CCS(=O)(=O)c2ccc(C)cc2)cc1OC | inactive |
| CC(C)(C)n1nnnc1C(c1ccc(F)cc1)N1CCN(Cc2ccc3c(c2)OCO3)CC1 (centres undefined) | inactive |
| CC(=O)N1N=C(c2ccccc2)OC1c1cccnc1 (centres undefined) | inactive |
| CC(C)(C)C(=O)Nc1ccc(-c2cn3cccnc3n2)cc1 | inactive |
| CCCc1cc(=O)[nH]c2nnc(SCC(=O)Nc3nnc(SCC)s3)n12 | inactive |
| CCN(C(=O)CN1C(=O)/C(=C/c2ccc(F)cc2)SC1=S)C1CCS(=O)(=O)C1 (centres undefined) | 11.7 µM (active) |
| C[N+](C)(C)CCNC(=O)c1cc[n+](Cc2ccccc2)c(/C=N/O)c1 | inactive |
| COc1cccc(/C=C/C(=O)OCC(=O)N2CCCc3ccccc32)c1 | inactive |
| O=C(N/N=C/c1ccc(O)c2ccccc12)c1cccnc1 | inactive |
| COc1ccc(OC)c(NC(=O)C2CCCN2S(=O)(=O)c2cccc3nsnc23)c1 (centres undefined) | 13.1 µM (active) |
| CCC(CCC(C)C1CCC2C3CC=C4CC(O)CC[C@@]4(C)C3CC[C@@]12C)C(C)C (some centres undefined) | inactive |
| COc1ccccc1/C=C/C(=O)OCC(=O)NC1CCCCCC1 | inactive |
| CN1C2CCC1CC(NC(=O)c1ccc([N+](=O)[O-])cc1)C2 (centres undefined) | inactive |
| CCc1ccccc1NC(=O)c1cccs1 | inactive |
| CCCCN1Cc2c(nc3cc(-c4ccccc4)[nH]n3c2=O)C1=O | inactive |
| Cc1nnc2n1N=C(c1ccc3c(c1)NC(=O)CO3)CS2 | inactive |
| CC(C)C(c1nnnn1C1CCCCC1)N1CCN(C(=O)c2ccco2)CC1 (centres undefined) | inactive |
| CC1(C)CC(=O)C(N=Nc2c(F)cccc2F)=C(O)C1 | inactive |
| CCCn1nc(C(=O)NNC(=O)CCOc2ccccc2OCC)c2ccccc2c1=O | inactive |
| O=C(c1cc2ccccc2o1)N1CCN(S(=O)(=O)c2ccc(Cl)s2)CC1 | 11.7 µM (active) |
| COc1ccc(C(C(=O)NC2CCCCC2)N(C(=O)c2snc(C(N)=O)c2N)c2ccccc2OC)cc1 (centres undefined) | inactive |
| Cc1cc(C)c(S(=O)(=O)c2cc(F)ccc2C)c(=O)[nH]1 | inactive |
| NS(=O)(=O)c1cccc(NC(=O)CN2CCCc3ccccc32)c1 | inactive |
| O=C(Nc1cccc(NC(=O)c2ccccc2[N+](=O)[O-])c1)c1ccccc1Cl | inactive |

| SMILES | Potency |
| --- | --- |
| COc1ccccc1CNS(=O)(=O)c1cc2c3c(c1)CCC(=O)N3CCC2 | inactive |
| Cc1ccc(-c2csc(-c3cc(C)on3)n2)cc1 | inactive |
| CC1(C)Cc2c(sc3nc4n(c(=N)c23)CCCCC4)CO1 | inactive |
| COc1ccc2c(c1)C(C)=CC(C)(C)N2C(=O)CNCc1ccc2c(c1)OCO2 | inactive |
| CCOC(=O)CSc1nc2ccc(C)cc2n2cnnc12 | inactive |
| CN(c1ccc(OCC(=O)O)cc1)S(=O)(=O)c1ccc2ccccc2c1 | inactive |
| CCCOc1ccc(C2NC(=O)NC(c3ccccc3)=C2C(C)=O)cc1OCC (centres undefined) | 4.65 µM (active) |
| O=C(CSc1c2c(nc3ccc(Cl)cc13)CCCC2)NCc1ccco1 | 9.28 µM (active) |
| CCCC(O)(CCC)C(=O)NN(C(=O)CCl)c1cccc(C)c1 | 1.04 µM (active) |
| Fc1ccccc1C(c1nnnn1Cc1ccc2c(c1)OCO2)N1CCN(Cc2ccccc2)CC1 (centres undefined) | 1.85 µM (active) |
| CCc1ccccc1NC(=O)NCCN1CCCCC1 | inactive |
| COc1cc(C2NC(=O)NC(c3ccccc3)=C2C(C)=O)c(Br)cc1OCC(N)=O (centres undefined) | inactive |
| Cc1ccc(/C=N/NC(=O)CNC(=O)COc2ccccc2)o1 | inactive |
| COC(=O)N/N=C/c1ccc(/C=N/NC(=O)OC)cc1 | inactive |
| O=C(CCN1C(=O)C2CCCCC2C1=O)Nc1ccc(OC(F)F)cc1 (centres undefined) | inactive |
| O=C1Nc2cc(C(=O)N3CCN(c4ccc(F)cc4)CC3)ccc2NC1CSCc1cccc(F)c1 (centres undefined) | inactive |
| CCC1OC(c2ccc([N+](=O)[O-])cc2)=Nc2ccccc21 (centres undefined) | inactive |
| O=C(CCC1CCCN(C(=O)Cc2ccc(F)cc2)C1)N1CCN(c2ccccn2)CC1 (centres undefined) | inactive |
| O=C(Cn1c(-c2ccccn2)nc2ccccc21)NCCN1CCOCC1 | inactive |
| N#Cc1cccc(NC(=O)CN2CCCCCC2)c1 | inactive |
| CCOc1ccc(C2C(C#N)=C(N)N(N(C)C)C3=C2C(=O)CCC3)cc1 (centres undefined) | inactive |
| COc1ccc(NC(=O)CCCN2C(=O)C(c3ccccc3)Oc3cccnc32)cc1 (centres undefined) | inactive |
| O=S(=O)(Nc1cccc(-c2ccc(N3CCOCC3)nn2)c1)c1ccc(Cl)c(Cl)c1 | inactive |
| CCCOc1ccc(NC(=O)C2CCCNC2=O)cc1 (centres undefined) | inactive |
| COc1ccc(N(CC(=O)N2CCCCCC2)S(=O)(=O)c2ccccc2)cc1 | inactive |
| COc1ccc(-c2cc(=O)oc3cc(OCC(=O)N(C)C4CCS(=O)(=O)C4)ccc23)cc1 (centres undefined) | inactive |

| SMILES | Potency |
| --- | --- |
| Cc1cccc(NC(=O)Nc2cccc(Oc3c(F)c(F)c(F)c(F)c3F)c2)c1 | 2.08 µM (active) |
| Cc1cc(NC(=O)CCC(=O)N(CC(=O)NCC2CCCO2)c2ccccc2)no1 (centres undefined) | inactive |
| CCN(C(=O)CSc1nnnn1-c1ccccc1OC)C1CCS(=O)(=O)C1 (centres undefined) | inactive |
| CC(Sc1nnc(CNC(=O)c2ccccc2F)n1C)C(=O)Nc1nccs1 (centres undefined) | inactive |
| Cc1cccc(NC(=O)c2cc([N+](=O)[O-])ccc2N2CCN(C)CC2)c1 | inactive |
| Cc1ccc(NC(=O)COC(=O)CN2CCCCCC2=O)c(C)c1 | inactive |
| O=C(CN1CCOCC1)Nc1cc(Cl)ccc1Cl | inactive |
| CCCC[N+]1(C)C2CC(OC(=O)C(CO)c3ccccc3)CC1C1OC12 (centres undefined) | inactive and 1.2 µM (active) |
| CN(C(=O)c1cccc([N+](=O)[O-])c1)c1ccccc1C(=O)NCc1ccccc1 | inactive |
| O=C(NCc1ccccc1Cl)c1ccc2c(=O)n(CC3CCCO3)c(=S)[nH]c2c1 (centres undefined) | inactive |
| COC(=O)C1=C(c2ccc(Cl)c(C(F)(F)F)c2)C[C@@H]2CC[C@H]1N2C(=O)NC1CC1 | 5.86 µM (active) |
| O=S(=O)(NC(=S)Nc1ccccc1)c1ccc(F)cc1 | inactive |
| Cc1cc2nc3n(c2cc1C)CC1CC(C(=O)NCCC(C)C)N(C)C31 (centres undefined) | inactive |
| NC(=O)C1CCN(c2nc(-c3cccc(F)c3)cs2)CC1 | inactive |
| CC1(OC(=O)CCc2ccccc2)C(=O)C=C2C=C(c3ccc(C#N)cc3)N(CCc3ccccn3)C=C2C1=O (centres undefined) | 13.1 µM (active) |
| COc1ccc(Nc2nnc(C)c3ccccc23)cc1 | inactive |
| Cc1ccccc1OCC(=O)NNC(=O)c1cc(S(=O)(=O)N(C)C)ccc1N1CCCC1 | inactive |
| O=C(CCl)Nc1ccc(Sc2ccc(NC(=O)CCl)cc2)cc1 | 1.85 µM (active) |
| CCN(CC(=O)Nc1c(F)cccc1F)C(=O)c1ccc(Sc2nncn2C)c([N+](=O)[O-])c1 | inactive |
| c1cnc(N2CCN(c3ccc4ccccc4n3)CC2)nc1 | inactive |
| Cc1cc(C)c2[nH]c(=O)c(C(c3nnnn3Cc3ccc4c(c3)OCO4)N3CCCC3)cc2c1 (centres undefined) | inactive |
| Cc1ccccc1Nc1c([N+](=O)[O-])ccc2nonc12 | inactive |
| COC(=O)c1sc(N)c(C(=O)OC)c1COC(=O)CNS(=O)(=O)c1ccc(C)cc1 | inactive |
| COc1cccc(CN2CCNC(=O)C2CC(=O)N(C)CCc2ccccn2)c1 (centres undefined) | inactive |
| COc1ccc(C2C(C#N)=C(N)N(c3ncn[nH]3)C3=C2C(=O)CCC3)cc1 (centres undefined) | inactive |
| COc1ccc(CN2CCCC(C(=O)N3CCCCC3)C2)cc1 (centres undefined) | inactive |
